Screens as filed in PubChem.
ALDH1A1 inh = blocks purified human ALDH1A1 activity; P00352; Purified ALDH1A1, NADH fluorescence, propionaldehyde substrate; Potency, µM (titrated, usually from 75.3 µM), usual class: inhibitors; 220,000 compounds, 7.3% hits; AID 1030
PNC assembly inh = blocks assembly of the perinucleolar compartment | PC3M PTB-GFP, PNC prevalence imaging, 16 h; hits give low values | activity change (PNC), negative = inhibition, % at 10 µM | 140,000 compounds, 3.1% hits | AID 2417;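 active = readout at or below -70, meaning at least 70% loss of cells showing the perinucleolar compartment, a nuclear body marking cancer cells; inconclusive = readout between -30 and a set limit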
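Read-out is percentage of cells bearing a perinucleolar compartment, from automated 20x imaging of fixed, Hoechst-stained PC3M PTB-GFP cells. Cells were seeded 4 h, then exposed 16 h to compound (23 nl of library stock) in duplicate plates.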
HPGD inh = HPGD (human) dehydrogenase inhibition. purified HPGD, NADH fluorescence kinetic, PGE2 substrate. Potency, µM, actives largely listed as inhibitors. 150,000 compounds, 4.3% hits. AID 894
Target sequence (P15428 whole entry, looked up): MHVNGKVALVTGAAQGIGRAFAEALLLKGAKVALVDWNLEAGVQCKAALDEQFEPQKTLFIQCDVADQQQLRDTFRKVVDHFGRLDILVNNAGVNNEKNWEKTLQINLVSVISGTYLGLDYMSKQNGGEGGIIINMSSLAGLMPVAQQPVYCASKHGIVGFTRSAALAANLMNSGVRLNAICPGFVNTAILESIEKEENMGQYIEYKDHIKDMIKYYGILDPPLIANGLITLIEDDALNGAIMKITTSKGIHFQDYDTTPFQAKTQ
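20 nM HPGD preincubated 15 min at room temperature with compound in 50 mM Tris-HCl pH 8, 0.01% Tween 20. Started with 1 mM NAD+ and 30 uM prostaglandin E2; NADH fluorescence (360/450 nm) read 5 times over 30-s intervals, last minus first.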
IMPase Li inh = membrane-permeable IMPase blocker, potentiated with lithium. CHO-M1 cells, IP1 TR-FRET (IP-One), carbachol + lithium. Potency, µM (doses to about 59.4 µM), most hits filed as inhibitors. 210,000 compounds, 0.35% hits. AID 1457; active = well fitted curve in the direction sought with a large enough effect; inconclusive = small, poorly fitted or top-dose-only effect, or another doubt; inactive = no such curve, though single readings can be large; an effect the other way counts as inactive or inconclusive;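 also: IP1 builds up when IMPase is blocked and the TR-FRET signal falls; nearly all actives have a fitted effect of over 50% in size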
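CHO-M1, 2000 cells/well, 16–30 h culture; cpd + low Li+, 30 min 37C; lysis with d2-IP1/Eu-anti-IP1 Ab, 10 min RT; TR-FRET 665/620 ratio and 620 channel; AC50 via Hill.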
NPSR antagonist = antagonists of human neuropeptide S receptor cAMP signaling; Q6W5P4; CHO-NPSR cells, cAMP TR-FRET, antagonist mode; Potency, µM (highest dose often 38.3 µM), usual class: inhibitors; 220,000 compounds, 1% hits; AID 1461; active = well fitted curve in the direction sought with a large enough effect; inconclusive = small, poorly fitted or top-dose-only effect, or another doubt; inactive = no such curve, though single readings can be large; an effect the other way counts as inactive or inconclusive; also: nearly all actives have a fitted effect of over 50% in size
IMPase inh = membrane-permeable compound that blocks inositol monophosphatase; P97697; CHO-M1 cells, IP1 accumulation, HTRF TR-FRET ratio; inhibition (IP1 accumulation), % at 46.1 µM; 120,000 tested, under 10 active; AID 901; active = well fitted curve in the direction sought with a large enough effect in the signal ratio, not every such curve was filed as active; inconclusive = small, poorly fitted or top-dose-only effect, or a change in a side signal; inactive = no such curve, though single readings can be large or run the other way; the % refers to the signal ratio;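 also: cells stimulated with carbachol in lithium chloride buffer; higher means more IMPase inhibition seen as more IP1 and lower FRET ratio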
Target sequence (P97697 whole entry, looked up): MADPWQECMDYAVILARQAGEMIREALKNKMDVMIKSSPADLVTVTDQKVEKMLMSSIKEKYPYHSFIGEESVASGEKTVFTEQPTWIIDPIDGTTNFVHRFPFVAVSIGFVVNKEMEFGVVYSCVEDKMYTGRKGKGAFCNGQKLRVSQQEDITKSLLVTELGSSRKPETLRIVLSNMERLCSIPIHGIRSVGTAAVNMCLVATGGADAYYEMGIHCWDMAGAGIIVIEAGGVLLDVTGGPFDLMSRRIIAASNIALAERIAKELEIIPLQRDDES
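In this qHTS, compounds (final up to 46 uM) act on CHO-M1 cells that are then activated through the M1 receptor with carbachol, in pH 7.4 buffer containing 50 mM LiCl, for 30 min. IP1 accumulation is quantified by the IP-One immunoassay.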
A number is an active result. Rows were chosen to be rich in hits. Some 11% of all compounds tested hit in one or more screens of this group. Unless noted, calls follow the shape of the dose curve; as a rule, active = well fitted inhibition curve with a large enough effect (not every such curve was filed as active); inconclusive = small, poorly fitted or top-dose-only effect, or another doubt; inactive = no such curve, though single readings can be large or run the other way.

`COc1cc(C(=O)N2CCN(C(=O)c3ccco3)CC2)cc(OC)c1OC` gave ALDH1A1 inh inconclusive, PNC assembly inh inactive, HPGD inh inactive, IMPase Li inh inactive, NPSR antagonist inactive and IMPase inh inactive.
`O=C(CNC(=O)c1ccccc1)OCC(=O)N1c2ccccc2Sc2ccccc21` gave ALDH1A1 inh inactive, PNC assembly inh inactive, HPGD inh inactive, IMPase Li inh inactive and NPSR antagonist inactive.
CCNS(=O)(=O)c1ccc(NC(=S)NCc2ccco2)cc1 was read as ALDH1A1 inh 22µM, PNC assembly inh inactive, HPGD inh inactive, IMPase Li inh inactive and NPSR antagonist inactive.
For C=CCn1cc(C(=O)N2CCN(C)CC2)c(=O)c2cc(S(=O)(=O)N3CCCC3)ccc21 the results were ALDH1A1 inh inconclusive, PNC assembly inh inactive, HPGD inh inactive, IMPase Li inh inactive, NPSR antagonist inactive and IMPase inh inactive.
`Cc1cc(/C=C2/C(=N)N3C(=NC2=O)SN=C3S(C)(=O)=O)c(C)n1-c1ccc(F)cc1` gave ALDH1A1 inh 28µM, IMPase Li inh inactive and NPSR antagonist inactive.
`COc1ccc2nc(NC(=O)Nc3ccccc3)sc2c1` gave ALDH1A1 inh inactive, PNC assembly inh inactive, HPGD inh inactive, IMPase Li inh inactive and NPSR antagonist inactive.
For O=C(Nc1ccc(Nc2ccccc2)cc1)Nc1ccccc1Cl the results were ALDH1A1 inh inactive and NPSR antagonist inconclusive.
COC(=O)C/C=C/[C@@H](C)[C@@H](/C=N/O[C@H](C)c1cn([C@@H]2COC[C@H]2O)nn1)NS(=O)(=O)c1ccc(C)cc1 was read as ALDH1A1 inh inactive, PNC assembly inh inactive, HPGD inh inactive, IMPase Li inh inactive and NPSR antagonist inactive.
O=C(COC(=O)C1(c2ccccc2F)CCCC1)Nc1ncc(C(F)(F)F)cc1Cl was read as ALDH1A1 inh inconclusive, PNC assembly inh -109.0, HPGD inh inactive, IMPase Li inh inactive and NPSR antagonist inconclusive.
For COc1ccc(NC(=O)c2cn3c(nc4ccccc43)c(C#N)c2C)cc1 the results were NPSR antagonist inactive.
O=C(CN1CCCCCC1)N1c2ccccc2C=Cc2ccccc21 was read as ALDH1A1 inh inactive, PNC assembly inh -105.9, HPGD inh inactive, IMPase Li inh inactive, NPSR antagonist inactive and IMPase inh inactive.
For CC1CCCCC1NC(=O)COC(=O)c1ccc(N(C)C)cc1 (configuration not stated) the results were ALDH1A1 inh inactive, PNC assembly inh inactive, HPGD inh inconclusive, IMPase Li inh inactive, NPSR antagonist inactive and IMPase inh inactive.
For CCn1c(SCC(=O)N2CCCc3ccccc32)nnc1-c1ccco1 the results were ALDH1A1 inh 22µM, PNC assembly inh inactive, HPGD inh inactive, IMPase Li inh inactive, NPSR antagonist inactive and IMPase inh inactive.
Screening N#Cc1cc(N)ccc1Sc1ccccc1 returned ALDH1A1 inh inconclusive, PNC assembly inh inactive, HPGD inh inconclusive, IMPase Li inh inactive, NPSR antagonist inactive and IMPase inh inactive.
Screening CCOC(=O)C1CCN(C(=O)c2sc3nc(C)nc(N4CCC(C)CC4)c3c2C)CC1 returned ALDH1A1 inh inactive, PNC assembly inh inactive, HPGD inh inactive, IMPase Li inh inactive, NPSR antagonist inconclusive and IMPase inh inactive.
Screening O=C(C1=C(O)C(=O)N(CCN2CCOCC2)C1c1cccnc1)c1cc2ccccc2o1 (configuration not stated) returned ALDH1A1 inh 35µM, PNC assembly inh inactive, HPGD inh inactive, IMPase Li inh 10µM, NPSR antagonist inactive and IMPase inh inactive.
Screening CCCC(=O)NC(=S)NNC(=O)c1ccc([N+](=O)[O-])cc1 returned ALDH1A1 inh 18µM, PNC assembly inh inconclusive, HPGD inh inactive, IMPase Li inh inactive and NPSR antagonist inactive.
`O=C(NCc1ccccn1)C1COc2ccccc2O1` (configuration not stated) gave ALDH1A1 inh inactive, PNC assembly inh inactive, HPGD inh 14.1µM, IMPase Li inh inactive, NPSR antagonist inactive and IMPase inh inactive.
COC(=O)C1=C(C)NC(=S)NC1/C=C/c1ccccc1 (configuration not stated) was read as ALDH1A1 inh 1.12µM, IMPase Li inh inactive and NPSR antagonist inactive.
CCN1C(=O)CC(N2CCC(Nc3ccc(F)cc3)CC2)C1=O (configuration not stated) was read as ALDH1A1 inh inactive, PNC assembly inh inconclusive, HPGD inh inactive, IMPase Li inh inactive, NPSR antagonist inactive and IMPase inh inactive.
